High-throughput results as filed in PubChem.
Hits are enriched below; roughly 7% of the tested compounds scored in any of these assays.
IL1B secr inh: blocks inflammasome-driven IL-1 beta release | actives 4.7% (n = 360,000) | activity change, % at 57.5 µM | AID 743279 | THP-1 LPS/ATP IL-1B secretion, AlphaLISA, 16 h; stronger effect = lower value; in the data active = activity change below about -50%; inconclusive = mostly about -30% to -49%; also: % is scaled to controls: 0 for no effect and ±100 for the full control effect
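Secreted IL-1B measured by AlphaLISA bead assay after 16 h compound exposure of THP-1 cells; compounds (final up to 57.5 uM) added 1 h before LPS (250 ng/mL) and ATP (1.25 mM) stimulation; lower signal means less secretion.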
DRD3 agonist: agonists of human D3 dopamine receptor; D3R DiscoveRx beta-arrestin cells, luminescence, 90 min; AID 652048; actives 0.58% (n = 410,000); P35462; max activation, %; in the data active = max activation above about 30%; also: 0% is about no effect
Target sequence (P35462 whole entry, looked up): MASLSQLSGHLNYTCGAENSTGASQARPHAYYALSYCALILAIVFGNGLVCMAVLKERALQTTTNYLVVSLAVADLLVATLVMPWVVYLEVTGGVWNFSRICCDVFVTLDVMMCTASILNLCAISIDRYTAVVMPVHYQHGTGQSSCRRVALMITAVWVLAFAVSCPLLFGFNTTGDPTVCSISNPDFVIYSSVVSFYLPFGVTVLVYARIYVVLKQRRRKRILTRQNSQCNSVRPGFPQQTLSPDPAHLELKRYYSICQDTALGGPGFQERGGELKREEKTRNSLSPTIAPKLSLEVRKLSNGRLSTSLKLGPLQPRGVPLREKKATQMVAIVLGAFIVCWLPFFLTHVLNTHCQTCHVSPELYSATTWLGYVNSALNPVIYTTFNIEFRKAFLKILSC
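Agonist-mode cell screen: cells plated at 1500/well and incubated overnight at 37 °C, then exposed to library compounds for 90 min at 37 °C. Detection reagent was added for 30–60 min at room temperature, and luminescence was read.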
ATXN2 expr inh: ATXN2 expression inhibition | HEK-293 ATXN2-luciferase reporter, luminescence, 24 h | Potency, µM (top dose mostly 57 µM), inactives show top-dose activity change, negative = inhibition, actives largely listed as inhibitors | actives 0.72% (n = 360,000); also: potency is read from the fitted curve at half-maximal effect; % is scaled to controls: 0 for no effect and ±100 for the full control effect; nearly all actives have a fitted effect of over 55% in size
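qHTS (up to 57 uM final) was run with 24 h compound exposure of reporter cells at 37 °C. Each well was multiplexed: SteadyGlo luminescence measured ATXN2-luciferase expression after a fluorogenic Gly-Phe-AFC viability readout (25 uM final).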
D3 antag: antagonists of human D3 dopamine receptor. max response, negative = inhibition, %. D3R cells, DiscoveRx beta-arrestin luminescence, antagonist mode; stronger effect = lower value. actives 2.5% (n = 360,000). AID 652054; in the data active = max response below about -50%; inconclusive = no clear call, values can overlap the other calls; also: % is scaled to controls: 0 for no effect and ±100 for the full control effect
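Cells plated overnight at 1500 cells/well, then exposed to library compounds with dopamine controls for 90 minutes at 37 degrees C. DiscoveRx reagent added for 30–60 minutes at room temperature; luminescence read, quantitative HTS format.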
ATXN viability: reduces viability in counter-screen for ATXN expression inhibitors; Potency, µM (top dose mostly 56.7 µM), usual class: cytotoxic; actives 0.49% (n = 400,000); AID 651635; S2 cells (HEK-293 line with an ATXN2-luciferase reporter) viability, CellTiter-Fluor protease fluorescence, 24 h; also: potency is read from the fitted curve at half-maximal effect; nearly all actives have a fitted effect of over 40% in size
Integrin act MD: activates integrin-mediated alleviation for muscular dystrophy | alpha7betagal myoblasts, beta-gal FDG fluorescence, 48 h | Potency, µM (series often up to 38.3 µM), inactives show at the highest dose activation, most hits filed as activators | actives 0.064% (n = 350,000) | AID 624291;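 also: potency is read from the fitted curve at half-maximal effect; 100% = response of the positive control SU9516; nearly all actives have a fitted effect of over 60% in size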
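alpha7betagal+/- myoblasts (passage 13, 250/well) treated 48 h at 37C with compounds at 1:260 dilution of DMSO stock. Lysed, then beta-galactosidase activity read as FDG fluorescence (ex 480/em 540) after 30 min, with pre-read for autofluorescence.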
An asterisk follows results filed as active; i = inactive; u = inconclusive; x = not tested or not shown; [ ] = dose if it differs, or a comment. Unless noted, calls follow the shape of the dose curve; as a rule, active = well fitted curve in the direction sought with a large enough effect; inconclusive = small, poorly fitted or top-dose-only effect, or another doubt; inactive = no such curve, though single readings can be large; an effect the other way counts as inactive or inconclusive.

SMILES | IL1B secr inh | DRD3 agonist | ATXN2 expr inh | D3 antag | ATXN viability | Integrin act MD
Cc1ccc(C2(CCNCc3ccc(N(C)C)cc3)CCOC(C(C)C)C2)cc1 (stereo not drawn) | -97.2* | 1.1 | u | -1.0 | u | -66.5%
COc1cc(NC(=S)N(C)CCC#N)c(OC)cc1Cl | x | 2.2 | -1.6% | 3.0 | i | 0.6%
OC(COc1ccc2c(c1)OCO2)CN1CCN(c2ccccc2)CC1 (stereo not drawn) | -25.8 | 13.8 | -4.6% | -63.3* | i | 14.0%
CN(C)C(=O)Cn1c(=O)n(C)c2ccccc21 | -1.5 | -0.1 | -4.8% | -10.9 | i | -3.8%[7.66 µM]
COc1ccc2ccccc2c1CN1CCN(C)CC1 | 3.4 | -8.6 | 11.2% | -81.7* | i | -22.1%
COC(=O)CN1C(C(=O)c2ccccc2)=C(OC(=O)c2ccccc2)c2ccccc2S1(=O)=O | x | 3.4 | 7.9% | x | u | x
Cc1[nH]c2ccccc2c1C(O)CN1CCN(c2cccc(C(F)(F)F)c2)CC1 (stereo not drawn) | -103.2* | -9.6 | u | -74.1* | u | -60.1%
N#C/C(=C/c1ccc(C(=O)O)cc1)C(=O)NCc1ccccc1 | 5.8 | 6.9 | -1.2% | -9.7 | i | 20.9%
CCC(CO)Oc1cc(NCc2ccc(C(C)(C)C)cc2)c2ncn(C(C)C)c2c1 (stereo not drawn) | 34.8 | 28.5 | u | 23.1 | 31.6µM* | -18.6%
Cc1ccc(C(=O)NNc2ncnc3c2cnn3C)cc1 | 6.5 | 6.5 | 14.8% | 3.5 | i | 31.7%
COCCNc1oc(-c2ccc(Cl)cc2)nc1C#N | -55.9* | 1.7 | 54.8% | -3.9 | i | 7.1%
C[C@H](NC(=O)CCn1nnc2ccccc2c1=O)C(=O)O | -4.5 | 1.1 | x | 4.2 | i | 23.0%
CC(C)c1ccc(Nc2cc(C(=O)NC3CCCCC3)c3ccccc3n2)cc1 | x | 2.4 | x | x | x | x
Cc1n[nH]c(C)c1CS(=O)(=O)c1ccccc1 | -18.7 | -11.7 | u | -26.6 | i | 2.5%
O=C(O)c1cccc(-n2nnnc2SCc2ccccc2Cl)c1 | 15.0 | 4.2 | -5.6%[11.3 µM] | 7.2 | i | 22.1%
CCC(C(=O)NC(C)(C)C)n1c(-c2ccc(C)cc2)nc2ccccc21 (stereo not drawn) | 1.1 | 52.7* | x | 0.0 | x | x
CN(C)S(=O)(=O)c1ccc(C(=O)OCc2nnc(-c3ccccc3)o2)cc1 | 5.7 | 4.6 | -12.6% | -7.2 | i | -13.8%
Cc1ccc(C(=O)N/C(=C\c2ccc(-c3ccc(Cl)cc3)o2)C(=O)NCCCN(C)C)cc1 | -67.2* | -3.7 | u | -20.7 | i | -63.9%
Cc1cccc(Cn2cnc3c(sc4nc(C)cc(C)c43)c2=O)c1 | 3.6 | 5.3 | 13.4% | -12.6 | i | 2.9%
CCCn1nc(C(=O)OCC(=O)c2ccccc2)c2ccccc2c1=O | 20.9 | 0.5 | -11.3% | 10.0 | i | 21.5%
CCCCN1C(=O)C(CC(=O)NCc2cccc3ccccc23)CC(C(=O)N(CC)CC)=C1C (stereo not drawn) | -0.4 | -12.8 | -15.8% | -24.1 | i | -4.0%
CCOc1ccc(S(=O)(=O)N(C)CCO)cc1-c1nc2c(C(C)(C)C)nn(C)c2c(=O)[nH]1 | -55.7* | 2.1 | 1.4% | 9.9 | i | -23.1%
CC(C)c1ccc(/C=C2\SC(N3CCOCC3)=NC2=O)cc1 | -65.5* | 3.0 | 3.2% | 0.0 | i | -8.9%
CC(=O)Nc1ccc(NC2=C(Cl)C(=O)c3ccccc3C2=O)cc1 | -97.6* | -12.7 | u | -101.5* | x | -62.5%
COc1ccc2c(C)c(C(=O)O)oc2c1 | -23.7 | -6.3 | -1.2% | 0.0 | i | 35.0%
SMILES | IL1B secr inh | DRD3 agonist | ATXN2 expr inh | D3 antag | ATXN viability | Integrin act MD
O=C(CN1C(=O)NC(Cc2c[nH]c3ccccc23)C1=O)Nc1cccc(S(=O)(=O)N2CCCC2)c1 (stereo not drawn) | 10.7 | -7.9 | 9.8% | -7.0 | x | -6.6%
Cc1cc(C)c(S(=O)(=O)ON2C(=O)c3ccccc3C2=O)cc1C | -60.9* | -6.1 | u | u | u | -22.7%
COc1cc(OC)cc(N2C(=O)CC(N3CCC(C(=O)N4CCCCC4)CC3)C2=O)c1 (stereo not drawn) | i | -2.6 | -10.7% | -2.1 | i | u
N#CC(=C(O)COC(=O)CCC1CCCCC1)c1nc2ccccc2[nH]1 | -98.5* | 3.9 | 20µM* | 7.8 | x | -4.2%
Cc1csc(NC(=O)c2cc3c(s2)CCCCC3)n1 | -63.0* | -2.2 | -49.4% | u | i | 18.9%
Cc1cc2oc(=O)c(CC(=O)O)c(C)c2c2occ(-c3ccc(F)cc3)c12 | x | -2.9 | 20.4% | x | i | x
NC(=O)CC[C@@H]1NC(=O)[C@@H]2CCCN2C(=O)c2cc([N+](=O)[O-])cc(I)c2NCCC[C@@H](C(N)=O)NC1=O | 17.6 | 43.9* | -7.6% | 2.5 | i | 6.8%
Nn1c(SCc2ccccc2)nc2c(cnn2-c2ccccc2)c1=O | u | 8.0 | 37.0% | 0.7 | i | 28.8%
O=C(Nc1ccccc1)N1CCN(CCc2ccccc2)CC1 | -1.0 | -20.8 | -13.4% | -27.7 | i | -19.7%
CC(NCC(O)COc1ccccc1)C1COc2ccccc2O1 (stereo not drawn) | -4.6 | -3.6 | 0.3% | -85.4* | i | 12.9%
CCOC(=O)c1c(-c2ccccc2)oc2ccc(O)cc12 | 8.6 | 6.9 | x | 2.9 | u | -24.8%
CC(CCc1ccccc1)NC(=O)CSc1ccccn1 (stereo not drawn) | 0.7 | 1.3 | -22.0% | 4.6 | i | 0.0%
CCc1ccc(S(=O)(=O)c2nnn3c2nc(NCCNC(C)=O)c2cc(Cl)ccc23)cc1 | x | 2.3 | 3.2% | x | i | x
COc1ccc(NC(=O)NCCCN2CCN(c3cc(C)ccc3C)CC2)cc1 | -28.0 | -5.9 | u | -107.8* | u | -56.0%
Cc1cc(O)c(C(=O)/C=C/c2ccccc2)c(=O)o1 | -5.0 | 4.5 | 11.8% | 11.2 | x | -9.0%
O=C(c1ccc2c(c1)C(=O)N(Cc1ccco1)C2O)N1CCOCC1 (stereo not drawn) | 0.3 | -8.7 | -3.2% | -15.4 | i | -6.7%
